Experiment [1] addresses Dual specificity protein kinase CLK3 (Homo sapiens) (UniProt P49761). The note with it: at 1 µM.
In experiment [2] the target is Dual specificity tyrosine-phosphorylation-regulated kinase 1A (Homo sapiens) (UniProt Q13627). As to conditions: at 0.1 µM.
The target is the same in experiment [3]. The note with it: at 1 µM.
In experiment [4] the target is Dual specificity tyrosine-phosphorylation-regulated kinase 1B (Homo sapiens) (UniProt Q9Y463). As to conditions: at 0.1 µM.
Chain of Dual specificity tyrosine-phosphorylation-regulated kinase 1B (Homo sapiens) (Q9Y463 whole entry, looked up): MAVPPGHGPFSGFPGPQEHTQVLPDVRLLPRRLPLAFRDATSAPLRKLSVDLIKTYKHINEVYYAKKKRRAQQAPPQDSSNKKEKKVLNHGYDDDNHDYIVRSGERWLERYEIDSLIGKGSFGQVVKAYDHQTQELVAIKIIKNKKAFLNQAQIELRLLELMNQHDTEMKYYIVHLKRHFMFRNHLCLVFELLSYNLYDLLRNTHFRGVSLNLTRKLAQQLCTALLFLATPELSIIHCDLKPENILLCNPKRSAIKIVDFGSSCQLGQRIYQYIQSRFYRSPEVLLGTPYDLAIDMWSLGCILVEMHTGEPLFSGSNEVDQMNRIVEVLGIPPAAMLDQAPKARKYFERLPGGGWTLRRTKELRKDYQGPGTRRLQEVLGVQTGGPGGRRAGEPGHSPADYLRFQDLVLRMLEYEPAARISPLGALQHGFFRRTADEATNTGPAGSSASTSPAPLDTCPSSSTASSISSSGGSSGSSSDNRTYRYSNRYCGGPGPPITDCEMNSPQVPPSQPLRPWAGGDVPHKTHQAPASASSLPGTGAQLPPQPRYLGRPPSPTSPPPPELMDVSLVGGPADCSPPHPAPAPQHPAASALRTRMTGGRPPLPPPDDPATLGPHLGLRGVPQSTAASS
Experiment [5] shares this target. The note with it: at 1 µM.
Experiment [6] concerns the target T1, Dual specificity tyrosine-phosphorylation-regulated kinase 2 (Homo sapiens) (UniProt Q92630).
T1 sequence (whole entry): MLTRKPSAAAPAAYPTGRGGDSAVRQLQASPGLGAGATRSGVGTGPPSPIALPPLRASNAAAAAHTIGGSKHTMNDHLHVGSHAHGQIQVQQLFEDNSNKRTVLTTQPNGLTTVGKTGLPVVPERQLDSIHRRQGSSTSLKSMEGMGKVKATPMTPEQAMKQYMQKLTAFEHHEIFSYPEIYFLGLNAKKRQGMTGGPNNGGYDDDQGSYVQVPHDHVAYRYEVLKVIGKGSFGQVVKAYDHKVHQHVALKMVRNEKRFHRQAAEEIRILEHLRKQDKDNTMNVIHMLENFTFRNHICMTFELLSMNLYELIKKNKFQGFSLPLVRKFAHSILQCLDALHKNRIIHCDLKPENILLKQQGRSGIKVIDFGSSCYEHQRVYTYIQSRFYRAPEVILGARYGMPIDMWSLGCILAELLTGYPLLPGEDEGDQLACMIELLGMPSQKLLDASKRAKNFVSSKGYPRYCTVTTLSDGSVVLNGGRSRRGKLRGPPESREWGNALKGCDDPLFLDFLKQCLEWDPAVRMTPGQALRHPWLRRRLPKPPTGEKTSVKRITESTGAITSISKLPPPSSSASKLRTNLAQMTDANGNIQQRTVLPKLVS
As to conditions: at 0.1 µM.

The target of experiment [7] is T1, Dual specificity tyrosine-phosphorylation-regulated kinase 2 (Homo sapiens). The note with it: at 1 µM.
Experiment [8] concerns the target Glycogen synthase kinase-3 alpha (Homo sapiens) (UniProt P49840). As to conditions: at 0.1 µM.
Experiment [9] has the same target. As to conditions: at 1 µM.
Experiment [10] concerns the target Glycogen synthase kinase-3 beta (Homo sapiens) (UniProt P49841). The note with it: at 0.1 µM.
Experiment [11] shares this target. The note with it: at 1 µM.
Experiment [12] deals with Homeodomain-interacting protein kinase 1 (Homo sapiens) (UniProt Q86Z02). The note with it: at 0.1 µM.
Chain of Homeodomain-interacting protein kinase 1 (Homo sapiens) (Q86Z02 whole entry, looked up): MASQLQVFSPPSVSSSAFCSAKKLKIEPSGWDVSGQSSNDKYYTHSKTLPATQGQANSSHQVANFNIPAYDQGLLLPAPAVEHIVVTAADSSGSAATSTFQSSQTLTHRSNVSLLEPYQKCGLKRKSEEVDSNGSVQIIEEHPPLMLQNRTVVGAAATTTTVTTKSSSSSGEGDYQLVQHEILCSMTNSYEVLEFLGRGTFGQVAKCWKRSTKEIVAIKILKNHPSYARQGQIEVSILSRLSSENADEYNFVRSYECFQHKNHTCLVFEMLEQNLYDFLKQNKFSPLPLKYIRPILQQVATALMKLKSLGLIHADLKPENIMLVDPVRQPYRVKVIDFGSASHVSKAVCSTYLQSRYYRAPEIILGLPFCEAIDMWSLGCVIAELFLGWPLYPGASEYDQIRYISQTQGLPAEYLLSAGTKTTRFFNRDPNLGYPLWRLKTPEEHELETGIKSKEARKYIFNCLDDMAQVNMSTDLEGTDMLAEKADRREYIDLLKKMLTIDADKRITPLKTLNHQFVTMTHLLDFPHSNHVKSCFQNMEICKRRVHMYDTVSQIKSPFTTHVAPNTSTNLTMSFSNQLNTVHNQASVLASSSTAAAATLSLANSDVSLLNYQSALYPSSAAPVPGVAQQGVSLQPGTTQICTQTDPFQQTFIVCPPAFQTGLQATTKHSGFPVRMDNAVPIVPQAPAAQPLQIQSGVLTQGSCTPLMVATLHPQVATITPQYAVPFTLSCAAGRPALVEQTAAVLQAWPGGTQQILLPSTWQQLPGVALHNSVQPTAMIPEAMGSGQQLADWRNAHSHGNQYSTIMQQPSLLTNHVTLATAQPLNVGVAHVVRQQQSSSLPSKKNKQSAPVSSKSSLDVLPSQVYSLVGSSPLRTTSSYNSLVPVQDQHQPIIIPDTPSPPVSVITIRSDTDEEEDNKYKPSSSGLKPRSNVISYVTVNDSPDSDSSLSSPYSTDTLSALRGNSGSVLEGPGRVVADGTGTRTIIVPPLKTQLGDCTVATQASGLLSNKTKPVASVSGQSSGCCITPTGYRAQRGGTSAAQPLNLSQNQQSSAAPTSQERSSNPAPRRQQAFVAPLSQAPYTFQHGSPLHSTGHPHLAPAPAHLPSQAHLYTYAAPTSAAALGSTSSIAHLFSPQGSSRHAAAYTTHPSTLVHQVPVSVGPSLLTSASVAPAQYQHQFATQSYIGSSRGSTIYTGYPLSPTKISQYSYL
Experiment [13] has the same target. The note with it: at 1 µM.
The target of experiment [14] is T2, Homeodomain-interacting protein kinase 4 (Homo sapiens) (UniProt Q8NE63).
T2 sequence (whole entry): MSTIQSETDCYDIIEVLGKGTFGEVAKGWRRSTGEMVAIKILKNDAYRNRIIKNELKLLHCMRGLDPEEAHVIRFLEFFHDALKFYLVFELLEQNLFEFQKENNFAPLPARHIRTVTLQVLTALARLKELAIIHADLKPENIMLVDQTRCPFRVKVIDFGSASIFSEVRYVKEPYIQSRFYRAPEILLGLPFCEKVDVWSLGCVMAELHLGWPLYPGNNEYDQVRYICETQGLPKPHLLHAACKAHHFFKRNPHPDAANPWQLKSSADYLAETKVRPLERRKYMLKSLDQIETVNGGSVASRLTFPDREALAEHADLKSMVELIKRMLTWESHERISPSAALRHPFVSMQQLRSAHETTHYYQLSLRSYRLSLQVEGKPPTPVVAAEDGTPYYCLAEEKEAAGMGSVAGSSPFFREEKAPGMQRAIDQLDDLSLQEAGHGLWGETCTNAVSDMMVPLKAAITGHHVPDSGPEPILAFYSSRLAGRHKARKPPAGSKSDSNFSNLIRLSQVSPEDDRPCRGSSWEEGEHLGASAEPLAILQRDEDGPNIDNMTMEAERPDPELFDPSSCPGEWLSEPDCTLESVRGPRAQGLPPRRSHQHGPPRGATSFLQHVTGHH
The note with it: at 0.1 µM.

In experiment [15] the target is T2, Homeodomain-interacting protein kinase 4 (Homo sapiens). The note with it: at 1 µM.
Experiment [16] has as its target Mitogen-activated protein kinase 9 (Homo sapiens) (UniProt P45984). The note with it: at 0.1 µM.
Experiment [17] shares this target. As to conditions: at 1 µM.
For experiment [18], the target named is Mitogen-activated protein kinase 1 (Homo sapiens) (UniProt P28482). As to conditions: at 0.1 µM.
Chain of Mitogen-activated protein kinase 1 (Homo sapiens) (P28482 whole entry): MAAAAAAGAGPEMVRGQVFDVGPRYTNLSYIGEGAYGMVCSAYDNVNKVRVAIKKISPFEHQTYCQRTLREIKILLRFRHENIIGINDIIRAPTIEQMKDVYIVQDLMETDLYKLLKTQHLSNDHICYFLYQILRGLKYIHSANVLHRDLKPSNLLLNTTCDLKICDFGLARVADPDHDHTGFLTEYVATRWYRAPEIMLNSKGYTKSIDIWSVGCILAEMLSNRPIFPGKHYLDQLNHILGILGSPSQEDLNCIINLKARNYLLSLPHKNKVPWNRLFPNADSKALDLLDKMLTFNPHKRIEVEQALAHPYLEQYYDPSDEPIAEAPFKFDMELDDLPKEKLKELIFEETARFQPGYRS
Experiment [19] shares this target. The note with it: at 1 µM.
In experiment [20] the target is Mitogen-activated protein kinase 3 (Homo sapiens) (UniProt P27361). As to conditions: at 0.1 µM.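 Also: each value is a mean inhibition figure.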
Chain of Mitogen-activated protein kinase 3 (Homo sapiens) (P27361 whole entry): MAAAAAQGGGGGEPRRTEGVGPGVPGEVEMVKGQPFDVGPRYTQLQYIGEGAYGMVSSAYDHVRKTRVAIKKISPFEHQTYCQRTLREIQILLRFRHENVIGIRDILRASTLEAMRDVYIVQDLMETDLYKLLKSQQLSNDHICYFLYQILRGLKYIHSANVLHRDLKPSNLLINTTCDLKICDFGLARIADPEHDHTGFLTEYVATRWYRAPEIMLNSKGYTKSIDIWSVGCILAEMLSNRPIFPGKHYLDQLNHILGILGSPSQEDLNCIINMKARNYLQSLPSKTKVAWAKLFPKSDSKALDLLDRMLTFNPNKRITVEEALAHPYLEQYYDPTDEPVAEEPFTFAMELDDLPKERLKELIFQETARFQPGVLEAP

Chain of Glycogen synthase kinase-3 alpha (Homo sapiens) (P49840 2-483 limits assumed): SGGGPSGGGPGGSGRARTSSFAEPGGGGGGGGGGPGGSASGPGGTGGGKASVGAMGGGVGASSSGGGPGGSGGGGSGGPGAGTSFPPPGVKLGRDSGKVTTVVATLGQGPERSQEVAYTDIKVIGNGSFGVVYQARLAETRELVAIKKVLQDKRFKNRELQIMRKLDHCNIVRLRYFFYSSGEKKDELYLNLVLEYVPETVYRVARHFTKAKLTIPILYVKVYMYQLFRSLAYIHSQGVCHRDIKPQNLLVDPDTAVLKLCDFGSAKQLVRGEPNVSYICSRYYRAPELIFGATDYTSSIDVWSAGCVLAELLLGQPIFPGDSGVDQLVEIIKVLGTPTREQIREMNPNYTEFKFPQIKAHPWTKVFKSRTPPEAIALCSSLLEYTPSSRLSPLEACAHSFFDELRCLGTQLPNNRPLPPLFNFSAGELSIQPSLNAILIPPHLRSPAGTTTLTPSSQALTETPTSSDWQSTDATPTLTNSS
Chain of Mitogen-activated protein kinase 9 (Homo sapiens) (P45984 whole entry, looked up): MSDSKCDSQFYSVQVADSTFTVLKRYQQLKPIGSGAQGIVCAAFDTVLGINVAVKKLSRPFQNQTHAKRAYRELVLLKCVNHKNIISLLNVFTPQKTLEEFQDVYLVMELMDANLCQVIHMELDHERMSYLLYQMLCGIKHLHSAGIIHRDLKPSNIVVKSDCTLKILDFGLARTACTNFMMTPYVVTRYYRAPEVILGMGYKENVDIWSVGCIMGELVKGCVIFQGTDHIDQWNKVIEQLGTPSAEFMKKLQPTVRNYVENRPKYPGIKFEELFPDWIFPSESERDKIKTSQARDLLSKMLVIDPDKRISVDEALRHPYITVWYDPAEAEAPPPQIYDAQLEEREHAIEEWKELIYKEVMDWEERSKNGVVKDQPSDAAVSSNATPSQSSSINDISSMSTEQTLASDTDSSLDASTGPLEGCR
Chain of Dual specificity protein kinase CLK3 (Homo sapiens) (P49761 whole entry, looked up): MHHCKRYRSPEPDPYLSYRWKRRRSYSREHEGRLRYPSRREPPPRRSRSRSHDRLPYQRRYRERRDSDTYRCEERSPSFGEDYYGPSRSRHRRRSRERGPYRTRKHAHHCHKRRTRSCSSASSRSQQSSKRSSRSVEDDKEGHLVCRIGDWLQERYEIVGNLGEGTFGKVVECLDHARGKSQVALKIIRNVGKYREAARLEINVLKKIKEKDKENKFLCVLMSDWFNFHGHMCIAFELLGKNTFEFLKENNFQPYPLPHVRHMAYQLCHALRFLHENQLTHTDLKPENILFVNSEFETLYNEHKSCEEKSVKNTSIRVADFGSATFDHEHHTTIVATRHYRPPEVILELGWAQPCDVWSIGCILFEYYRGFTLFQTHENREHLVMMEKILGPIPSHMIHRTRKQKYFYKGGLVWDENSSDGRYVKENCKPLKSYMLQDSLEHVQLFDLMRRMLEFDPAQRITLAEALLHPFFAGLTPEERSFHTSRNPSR
Chain of Glycogen synthase kinase-3 beta (Homo sapiens) (P49841 whole entry, looked up): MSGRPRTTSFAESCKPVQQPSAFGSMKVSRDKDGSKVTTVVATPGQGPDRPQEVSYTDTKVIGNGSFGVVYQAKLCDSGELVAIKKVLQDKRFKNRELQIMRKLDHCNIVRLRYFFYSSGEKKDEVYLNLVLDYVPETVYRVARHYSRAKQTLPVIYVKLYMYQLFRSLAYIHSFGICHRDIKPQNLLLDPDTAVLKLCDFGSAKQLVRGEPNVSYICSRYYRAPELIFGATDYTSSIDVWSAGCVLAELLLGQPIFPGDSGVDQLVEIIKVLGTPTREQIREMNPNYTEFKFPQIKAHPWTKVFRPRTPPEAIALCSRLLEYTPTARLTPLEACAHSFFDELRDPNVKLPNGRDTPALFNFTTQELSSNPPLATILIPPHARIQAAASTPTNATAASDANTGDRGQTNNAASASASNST

With `CCn1c(-c2nonc2N)nc2c(C#CC(C)(C)O)ncc(OCC3CCNCC3)c21`, the inhibition (as a rule, the change of the read-out against control, counted positive when it falls) in experiment [1] was -1.7%; in [2] it was -3.13%; in experiment [3] it was 1.2%; in experiment [4] it was -4.04%; in [5], -0.01%; in [6], 1.35%. Further, the inhibition in experiment [7] turned out to be 1.98%; in experiment [8] it was 12.9%; in experiment [9], 53.9%; in experiment [10], 11.9%; in experiment [11], 55.4%; in experiment [12], 0.15%. For the same molecule, the inhibition in experiment [13] was 19.7%; in experiment [14] it was 1.95%; in experiment [15] it was 11.1%; in experiment [16], 2.04%; in experiment [17], 2.67%; in [18], 5.25%. For the same molecule, the inhibition came out at 4.1% in [19] and 5.07% in [20].
Regarding `NS(=O)(=O)c1ccc(-c2ccc3c(NC(=O)C4CC4)n[nH]c3c2)cc1`, the inhibition in experiment [1] was determined as 2.75%; in [2], 2.37%; in experiment [3] it was 5.69%; in experiment [4], 0.86%; in experiment [5], 3.29%; in experiment [6], 1.63%. Moreover, the inhibition was 3.47% in [7]; 5.27% in experiment [8]; 8.87% in experiment [9]; 4.15% in experiment [10]; 7.66% in [11]; 2.52% in experiment [12]. In addition, the inhibition in experiment [13] worked out at 7.94%; in [14], 3.34%; in [15], 4.2%; in [16], 3.73%; in [17] it was 4.23%; in experiment [18], 2.15%. Further, the inhibition stood at 3% in [19] and 1.44% in experiment [20].
Regarding `NS(=O)(=O)c1ccc(N/C=C2\C(=O)Nc3ccc4ncsc4c32)cc1`, the inhibition turned out to be 9.47% in [1]; 21.7% in [2]; 74.4% in experiment [3]; 9.26% in [4]; 44.9% in experiment [5]; 6.51% in [6]. Also, the inhibition in experiment [7] is 29%; in [8], 25.2%; in experiment [9] it was 62.8%; in experiment [10], 26.1%; in experiment [11] it was 65.1%; in experiment [12], 3.83%. Further, the inhibition in experiment [13] amounted to 34.7%; in [14], 1.88%; in experiment [15], 11.8%; in experiment [16], 5.59%; in experiment [17], 20.2%; in experiment [18] it was 8.37%. Further, the inhibition was determined as 31.1% in experiment [19] and 5.66% in experiment [20].
`COc1cccc(COc2cc(-n3cnc4ccccc43)sc2C(N)=O)c1`: the inhibition is -0.91% in experiment [1]; 0.34% in experiment [2]; -0.09% in [3]; -0.5% in experiment [4]; -2.7% in [5]; -0.21% in [6]. For the same molecule, the inhibition is -2.08% in [7]; 1.06% in experiment [8]; 3.48% in experiment [9]; 0.09% in experiment [10]; 2.12% in experiment [11]; -6.56% in experiment [12]. The inhibition is 1.66% in [13]; -0.59% in [14]; 2.84% in [15]; 2.36% in experiment [16]; -2.62% in [17]; 1.13% in [18]. Moreover, the inhibition in experiment [19] was determined as 1.97%; in [20], 2.69%.
For the molecule `COc1cc(C=NNc2ncnc3c2cnn3Cc2ccccc2)ccc1O`, the inhibition was 9.8% in experiment [1]; 3.11% in experiment [2]; 9.48% in experiment [3]; 3.37% in experiment [4]; 8.92% in experiment [5]; -4.67% in experiment [6]. The inhibition was -1.79% in experiment [7]; 5.54% in [8]; 19.6% in [9]; 5.36% in experiment [10]; 17.7% in experiment [11]; -2.83% in experiment [12]. For the same molecule, the inhibition in experiment [13] was 1.68%; in experiment [14] it was -0.49%; in experiment [15] it was 2.59%; in [16], -0.98%; in experiment [17], -0.48%; in [18], 2.37%. The inhibition in [19] is -6.99%; in experiment [20] it was -2.79%.
With `Fc1ccc(-c2ncn(C3CCNCC3)c2-c2ccnc(Oc3ccccc3)n2)cc1`, the inhibition in [1] was -4.71%; in experiment [2], -2.73%; in experiment [3], -2.33%; in [4], -4.97%; in [5], -5.21%; in experiment [6], 1.43%. Moreover, the inhibition in experiment [7] is 0.78%; in [8] it was -1.47%; in experiment [9], -2.08%; in experiment [10], -2.46%; in experiment [11], -1.88%; in experiment [12], -7.18%. The inhibition in experiment [13] was -6.2%; in [14] it was 0.38%; in experiment [15], 2.3%; in [18], 2.78%; in [19], 6.09%; in [20] it was 2.44%.
For `NC(=O)c1sc(-n2cnc3cc(C(F)(F)F)ccc32)cc1OCc1ccccc1Br`, the inhibition was -0.53% in experiment [1]; -0.2% in experiment [2]; 1.95% in [3]; -0.04% in experiment [4]; 0.72% in experiment [5]; 1.75% in [6]. In addition, the inhibition in [7] is 0.34%; in experiment [8], 1.61%; in experiment [9] it was 2.55%; in [10], 1.16%; in [11] it was 2.38%; in [12] it was -3.51%. Also, the inhibition in experiment [13] is 0.77%; in experiment [14], -0.26%; in [15], 2.95%; in experiment [16], 0.9%; in experiment [17], 1.72%; in experiment [18], 0.51%. The inhibition in experiment [19] stood at 2.13%; in experiment [20] it was 3.5%.

Values taken from ChEMBL document CHEMBL1961873, “Compounds: GSK PKIS; Assays: Nanosyn kinase panel” (2012).
